Reference: PubChem BioAssay AID1159580 (chemical genetic matrix, 2015)
Screen size: about 5,500 compounds; about 2,000 (36%) were called active. About 18% were inconclusive and are not listed. Cut-off read from the data, not from the text of the source: active = normalized growth mostly below about 0.91 (no sharp cut-off); inconclusive = no clear call, values can overlap the other calls; inactive = mostly above about 0.92. The list shows a part of the results.

Assay: chemical genetic growth profiling, strain panel (AID 1159580);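 note: tested at 20 µM; growth read once vehicle control cultures reached saturation at 30 °C; 1 = growth at the plate median or of vehicle wells; lower values mean less growth of the strain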
Settings: growth OD
[1] = S. cerevisiae deletion strains, locus YAL013W, strain DEP1, hits give low values
[2] = S. cerevisiae deletion strains, locus YGR078C, strain PAC10, hits give low values
[3] = S. cerevisiae deletion strains, locus YMR263W, strain SAP30, hits give low values
[4] = S. cerevisiae deletion strains, locus YNL322C, strain KRE1, hits give low values
[5] = S. cerevisiae deletion strains, locus YPL055C, strain LGE1, hits give low values
[6] = S. cerevisiae deletion strains, locus YPL241C, strain CIN2, hits give low values
[7] = S. cerevisiae deletion strains, locus YBR229C, strain ROT2, hits give low values
[8] = S. cerevisiae deletion strains, locus YDL101C, strain DUN1, hits give low values
[9] = S. cerevisiae deletion strains, locus YDR150W, strain NUM1, hits give low values
[10] = S. cerevisiae deletion strains, locus YEL061C, strain CIN8, hits give low values
[11] = S. cerevisiae deletion strains, locus YHR030C, strain SLT2, hits give low values
[12] = S. cerevisiae deletion strains, locus YHR087W, strain rtc3, hits give low values
[13] = S. cerevisiae deletion strains, locus YJR043C, strain POL32, hits give low values
[14] = S. cerevisiae deletion strains, locus YJR075W, strain HOC1, hits give low values
[15] = S. cerevisiae deletion strains, locus YKL190W, strain CNB1, hits give low values
[16] = S. cerevisiae deletion strains, locus YLR039C, strain RIC1, hits give low values
[17] = S. cerevisiae deletion strains, locus YLR058C, strain SHM2 (second series), hits give low values
[18] = S. cerevisiae deletion strains, locus YLR085C, strain ARP6, hits give low values
[19] = S. cerevisiae deletion strains, locus YLR262C, strain YPT6, hits give low values
[20] = S. cerevisiae deletion strains, locus YML094W, strain GIM5, hits give low values
[21] = S. cerevisiae deletion strains, locus YMR219W, strain ESC1, hits give low values
[22] = S. cerevisiae deletion strains, locus YNL153C, strain GIM3, hits give low values
[23] = S. cerevisiae deletion strains, locus YNL298W, strain CLA4 (second series), hits give low values
[24] = S. cerevisiae deletion strains, locus YNR030W, strain Alg12, hits give low values
[25] = S. cerevisiae deletion strains, locus YPR135W, strain CTF4, hits give low values
[26] = S. cerevisiae strains, strain wild type, hits give low values
[27] = S. cerevisiae deletion strains, locus YCL061C, strain MRC1, hits give low values
[28] = S. cerevisiae deletion strains, locus YJL187C, strain SWE1, hits give low values
[29] = S. cerevisiae deletion strains, locus YMR307W, strain GAS1, hits give low values

Measured: normalized growth

O=C(O)[C@@H]1C[C@@H](C(=O)O)N1
inactive: [1] 1.02 | S. cerevisiae deletion strains, locus YAL040C, strain CLN3, hits give low values 1.08 | S. cerevisiae deletion strains, locus YCL061C, strain MRC1 (second series), hits give low values 1 | S. cerevisiae deletion strains, locus YER002W, strain NOP16, hits give low values 1 | [2] 1.01 | S. cerevisiae deletion strains, locus YGR229C, strain SMI1, hits give low values 0.986 | [3] 0.997 | S. cerevisiae deletion strains, locus YNL175C, strain NOP13, hits give low values 1 | S. cerevisiae deletion strains, locus YNL197C, strain WHI3, hits give low values 1.02 | S. cerevisiae deletion strains, locus YNL224C, strain SQS1, hits give low values 0.978 | [4] 0.986 | S. cerevisiae deletion strains, locus YOR083W, strain WHI5 (second series), hits give low values 1.03 | [5] 1.02 | [6] 0.992

CSc1sc(C#N)c2c1C(O)CCC2 (stereo not given)
inactive: [1] 0.988 | [7] 0.973 | [8] 0.977 | [9] 0.948 | [10] 0.993 | [2] 0.983 | [11] 0.931 | [12] 0.968 | [13] 0.961 | [14] 0.96 | [15] 0.992 | [16] 1.01 | [17] 0.982 | [18] 1.03 | [19] 1.01 | [20] 1 | [21] 0.985 | [3] 0.95 | S. cerevisiae deletion strains, locus YNL128W, strain TEP1, hits give low values 0.975 | [22] 0.976 | [23] 0.964 | [4] 1 | [24] 0.974 | S. cerevisiae deletion strains, locus YOL006C, strain TOP1, hits give low values 0.959 | [5] 0.902 | [6] 0.982 | [25] 0.94 | [26] 0.984

CC(C)(C)NC[C@H](O)c1ccc(O)c(CO)c1
inactive: S. cerevisiae deletion strains, locus YAL021C, strain ccr4, hits give low values 1.02 | S. cerevisiae deletion strains, locus YAL026C, strain drs2, hits give low values 1.03 | S. cerevisiae deletion strains, locus YAL030W, strain snc1, hits give low values 1.02 | S. cerevisiae deletion strains, locus YBL061C, strain skt5, hits give low values 1.01 | S. cerevisiae deletion strains, locus YBR009C, strain hhf1, hits give low values 1.03 | S. cerevisiae deletion strains, locus YBR023C, strain chs3, hits give low values 1.02 | S. cerevisiae deletion strains, locus YBR171W, strain sec66, hits give low values 1.04 | S. cerevisiae deletion strains, locus YBR231C, strain swc5, hits give low values 1.03 | S. cerevisiae deletion strains, locus YBR279W, strain paf1, hits give low values 1.02 | S. cerevisiae deletion strains, locus YCL011C, strain gbp2, hits give low values 1.02 | S. cerevisiae deletion strains, locus YCL016C, strain dcc1, hits give low values 1.02 | [27] 1.01 | S. cerevisiae deletion strains, locus YCL069W, strain vba3, hits give low values 1.02 | S. cerevisiae deletion strains, locus YCR088W, strain abp1, hits give low values 1.02 | S. cerevisiae deletion strains, locus YDL005C, strain med2, hits give low values 1.02 | S. cerevisiae deletion strains, locus YDL040C, strain nat1, hits give low values 1.02 | S. cerevisiae deletion strains, locus YDR001C, strain nth1, hits give low values 1.01 | S. cerevisiae deletion strains, locus YDR069C, strain doa4, hits give low values 1.04 | S. cerevisiae deletion strains, locus YDR137W, strain rgp1, hits give low values 1.06 | S. cerevisiae deletion strains, locus YDR159W, strain sac3, hits give low values 1.04 | S. cerevisiae deletion strains, locus YDR195W, strain ref2 1.02 | S. cerevisiae deletion strains, locus YDR297W, strain sur2, hits give low values 1.05 | S. cerevisiae deletion strains, locus YDR334W, strain swr1, hits give low values 1.02 | S. cerevisiae deletion strains, locus YDR335W, strain msn5, hits give low values 1.01 | S. cerevisiae deletion strains, locus YDR392W, strain spt3, hits give low values 0.992 | S. cerevisiae deletion strains, locus YEL003W, strain gim4, hits give low values 1.01 | S. cerevisiae deletion strains, locus YEL037C, strain rad23, hits give low values 1 | S. cerevisiae deletion strains, locus YEL061C, strain CIN8 (second series), hits give low values 1.01 | S. cerevisiae deletion strains, locus YER015W, strain faa2, hits give low values 1.02 | S. cerevisiae deletion strains, locus YER016W, strain bim1, hits give low values 1.03 | S. cerevisiae deletion strains, locus YER111C, strain swi4, hits give low values 1.02 | S. cerevisiae deletion strains, locus YER155C, strain BEM2 (second series), hits give low values 1.03 | S. cerevisiae deletion strains, locus YFR010W, strain ubp6, hits give low values 1.02 | S. cerevisiae deletion strains, locus YGL167C, strain pmr1, hits give low values 1.01 | S. cerevisiae deletion strains, locus YGL173C, strain kem1, hits give low values 1.03 | S. cerevisiae deletion strains, locus YGL227W, strain vid30, hits give low values 1.01 | S. cerevisiae deletion strains, locus YGL240W, strain doc1, hits give low values 1.02 | S. cerevisiae deletion strains, locus YGL253W, strain hxk2, hits give low values 1.01 | S. cerevisiae deletion strains, locus YHR013C, strain ard1, hits give low values 1.04 | S. cerevisiae deletion strains, locus YHR027C, strain rpn1, hits give low values 1.02 | [11] 0.999 | S. cerevisiae deletion strains, locus YHR079C, strain IRE1, hits give low values 0.97 | S. cerevisiae deletion strains, locus YHR142W, strain chs7, hits give low values 1.01 | S. cerevisiae deletion strains, locus YJL092W, strain hpr5, hits give low values 1.02 | S. cerevisiae deletion strains, locus YJL095W, strain BCK1 (second series), hits give low values 1.01 | S. cerevisiae deletion strains, locus YJL095W, strain BCK1, hits give low values 0.966 | S. cerevisiae deletion strains, locus YJL115W, strain asf1, hits give low values 1.02 | S. cerevisiae deletion strains, locus YJL129C, strain trk1, hits give low values 1.03 | S. cerevisiae deletion strains, locus YJL154C, strain vps35, hits give low values 1.02 | S. cerevisiae deletion strains, locus YJL164C, strain tpk1, hits give low values 1.02 | S. cerevisiae deletion strains, locus YJL166W, strain qcr8, hits give low values 1.02 | [28] 1.02 | S. cerevisiae deletion strains, locus YJR066W, strain TOR1, hits give low values 0.955 | S. cerevisiae deletion strains, locus YKL160W, strain elf1, hits give low values 1.02 | S. cerevisiae deletion strains, locus YKR026C, strain gcn3, hits give low values 1.01 | S. cerevisiae deletion strains, locus YKR091W, strain srl3, hits give low values 1.02 | S. cerevisiae deletion strains, locus YLL001W, strain dnm1, hits give low values 1.03 | S. cerevisiae deletion strains, locus YLL026W, hits give low values 1.03 | S. cerevisiae deletion strains, locus YLL041C, strain sdh2, hits give low values 1.02 | S. cerevisiae deletion strains, locus YLR027C, strain aat2, hits give low values 1.02 | S. cerevisiae deletion strains, locus YLR113W, strain HOG1, hits give low values 0.976 | S. cerevisiae deletion strains, locus YLR221C, strain rsa3, hits give low values 1.02 | S. cerevisiae deletion strains, locus YLR258W, strain gsy2, hits give low values 1.03 | S. cerevisiae deletion strains, locus YLR262C, strain YPT6 (second series), hits give low values 1.03 | S. cerevisiae deletion strains, locus YLR320W, strain mms22, hits give low values 1.02 | S. cerevisiae deletion strains, locus YLR342W, strain FKS1, hits give low values 1.03 | S. cerevisiae deletion strains, locus YLR357W, strain rsc2, hits give low values 1.06 | S. cerevisiae deletion strains, locus YLR370C, strain arc18, hits give low values 1.02 | S. cerevisiae deletion strains, locus YLR384C, strain iki3, hits give low values 1.02 | S. cerevisiae deletion strains, locus YML120C, strain ndi1, hits give low values 1.01 | S. cerevisiae deletion strains, locus YMR058W, strain fet3, hits give low values 1.02 | S. cerevisiae deletion strains, locus YMR125W, strain sto1, hits give low values 1.03 | S. cerevisiae deletion strains, locus YMR129W, hits give low values 1 | S. cerevisiae deletion strains, locus YMR205C, strain PFK2, hits give low values 1.02 | S. cerevisiae deletion strains, locus YMR231W, strain pep5, hits give low values 1.03 | S. cerevisiae deletion strains, locus YNL071W, strain lat1, hits give low values 1.02 | S. cerevisiae deletion strains, locus YNL183C, strain NPR1, hits give low values 0.912 | S. cerevisiae deletion strains, locus YNL209W, strain ssb2, hits give low values 1.02 | S. cerevisiae deletion strains, locus YNL248C, strain rpa49, hits give low values 1.01 | S. cerevisiae deletion strains, locus YNL322C, strain KRE1 (second series), hits give low values 1.01 | S. cerevisiae deletion strains, locus YNR049C, strain mso1, hits give low values 1.02 | S. cerevisiae deletion strains, locus YOR001W, strain rrp6, hits give low values 1.02 | S. cerevisiae deletion strains, locus YOR070C, strain gyp1, hits give low values 1.01 | S. cerevisiae deletion strains, locus YOR080W, strain dia2, hits give low values 1.02 | S. cerevisiae deletion strains, locus YOR083W, strain WHI5, hits give low values 1.01 | S. cerevisiae deletion strains, locus YOR106W, strain vam3, hits give low values 1.02 | S. cerevisiae deletion strains, locus YOR231W, strain MKK1, hits give low values 0.973 | S. cerevisiae deletion strains, locus YOR265W, strain rbl2, hits give low values 1.01 | S. cerevisiae deletion strains, locus YOR270C, strain vph1, hits give low values 1.07 | S. cerevisiae deletion strains, locus YOR290C, strain snf2, hits give low values 1.03 | S. cerevisiae deletion strains, locus YPL051W, strain arl3, hits give low values 1.02 | S. cerevisiae deletion strains, locus YPL078C, strain atp4, hits give low values 1.02 | S. cerevisiae deletion strains, locus YPL106C, strain sse1, hits give low values 1.03 | S. cerevisiae deletion strains, locus YPL240C, strain hsp82, hits give low values 1.02 | S. cerevisiae deletion strains, locus YPL256C, strain CLN2, hits give low values 0.971

Nc1ccc2nonc2c1N
inactive: [1] 0.965 | [7] 0.96 | [8] 0.906 | S. cerevisiae deletion strains, locus YDL134C, strain PPH21, hits give low values 0.968 | [9] 0.941 | [10] 0.956 | [2] 0.933 | [11] 0.804 | [12] 0.993 | [28] 0.974 | [13] 0.951 | [14] 0.985 | [15] 0.983 | [16] 0.908 | [17] 0.967 | [18] 0.853 | [19] 0.902 | [20] 0.954 | [21] 0.982 | [3] 0.923 | [29] 0.882 | [23] 0.95 | [4] 0.988 | [5] 0.921 | [6] 0.919 | [25] 0.776 | [26] 0.955
active: [27] 0.902 | [22] 0.919 | [24] 0.845

Cc1ccc(Sc2ccc([N+](=O)[O-])cc2/C=C2\SC(=S)NC2=O)cc1
active: [10] 0.859 | [11] 0.615 | [16] 0.324 | [19] 0.744 | [29] 0.524 | [25] 0.553
inactive: [1] 0.963 | [7] 0.992 | [8] 0.99 | [9] 0.982 | [2] 0.98 | [12] 0.991 | [28] 1 | [13] 0.997 | [14] 0.976 | [15] 0.979 | [17] 0.999 | [18] 0.82 | [20] 0.897 | [21] 0.984 | [3] 0.978 | [22] 0.996 | [23] 0.887 | [4] 0.969 | [24] 0.903 | [5] 0.963 | [6] 0.924 | [26] 0.982
